This note sets out measurements from PubChem BioAssay (NCATS).

Experiment [1] deals with Aldehyde dehydrogenase, mitochondrial (Homo sapiens) (UniProt P05091). Description: qHTS for Inhibitors of the Aldehyde Dehydrogenase Family (ALDH2) Primary screen (AID 2061308). Further: nearly all actives have a fitted effect of over 55% in size. The settings on record: ALDH2 enzyme inhibition qHTS, 1536-well; series mostly up to 56 µM.
Experiment [2] has as its target Retinaldehyde dehydrogenase 3 (Homo sapiens) (UniProt P47895). Description: qHTS for Inhibitors of the Aldehyde Dehydrogenase Family (ALDH1A3) Primary screen (AID 2061315). The conditions noted are these: ALDH inhibition qHTS; series mostly up to 56 µM. A general note: qHTS replaces the single test concentration by a dilution series.

Inconclusive results are not listed. Where a call stands in place of a potency, no number is given. The source made the active and inactive calls. The call rests on the fitted dose curve; in most records, active means well fitted curve in the direction sought with a large enough effect; inconclusive means small, poorly fitted or top-dose-only effect, or another doubt; inactive means no such curve, though single readings can be large; an effect the other way counts as inactive or inconclusive.

Consider `CC(=O)Nc1sc2c(c1-c1cncnc1)CCNC2`, for which the Potency entry in experiment [1] and in experiment [2] was “inactive” each time.

With `COc1cc(O)c(C(CC(=O)N2CCCC(C)C2)c2ccc3c(c2)OCO3)c(OC)c1` (stereo not drawn), the Potency entry in experiment [1] and in experiment [2] was “inactive” in each case.

For the compound `COc1cccc(-c2nnc3n2N=C(c2ccc(OC)cc2OC)CS3)c1`, the Potency entry in experiment [1] and in experiment [2] was “inactive” each time.

Take `CCOc1ccc(C(=O)Nc2ccc(-c3nn[nH]n3)cc2)cc1[N+](=O)[O-]`: the Potency result in experiment [1] and in experiment [2] was “inactive” in each case.

Regarding `COc1ccc(Cl)cc1S(=O)(=O)N1CCN(S(=O)(=O)c2ccc3c(c2)OCCO3)CC1`, the Potency result in experiment [1] and in experiment [2] was “inactive” in each case.

As for `Cc1ccc(NS(=O)(=O)c2ccc3[nH]c(=O)[nH]c3c2)cc1C`, the Potency result in experiment [1] and in experiment [2] was “inactive” each time.

Regarding `CNC1CCC(N(Cc2ccc(OC)c(-c3ccc(C#N)cc3)c2)C(=O)c2sc3ccccc3c2Cl)CC1` (stereo not drawn), the Potency entry in experiment [1] and in experiment [2] was “inactive” in each case.

Consider `OC(c1ccccc1)(c1ccccc1)c1cnc2ccccn12`, for which the Potency entry in experiment [1] and in experiment [2] was “inactive” throughout.

Take `O=C(O)c1ccc2c(c1)C(=O)N([C@H](Cc1c[nH]c3ccccc13)C(=O)O)C2=O`: the Potency entry in experiment [1] and in experiment [2] was “inactive” throughout.

As to `Cc1cc(N[S+](=O)([O-])c2cc3c(cc2F)NC(=O)CC3)ccc1Br`, the Potency result in experiment [1] and in experiment [2] was “inactive” in each case.

As for `Cc1ccc(S(=O)(=O)Nc2cc([N+](=O)[O-])ccc2C(=O)Nc2nc(-c3ccccc3)cs2)cc1`, the Potency entry in experiment [1] and in experiment [2] was “inactive” throughout.

In the case of `O=S(=O)(NC1CCC(NS(=O)(=O)c2c(F)cccc2F)CC1)c1ccc2c(c1)OCCO2` (stereo not drawn), the Potency result in experiment [1] and in experiment [2] was “inactive” throughout.

In the case of `COc1cc(-c2ccc3ncnc(N(C)Cc4csc(C)n4)c3c2)cc(OC)c1OC`, the Potency result in experiment [1] and in experiment [2] was “inactive” throughout.

Consider `C=C[C@@]12COC(=O)C(=C)C1[C@@H](O)[C@H](C(=C)C(=O)OC)[C@@H](OC(=O)C(=C)CO)C2` (stereo partly drawn), for which the Potency result in experiment [1] and in experiment [2] was “inactive” in each case.
